About 1,100 (0.37%) of roughly 300,000 compounds were called active.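 The calls were made as follows: active = inhibition past about -25% in most replicates, and total fluorescence under double the plate's negative control median (limit read from the data); inconclusive = replicates evenly split on the limit, or fluorescence at least double controls; inactive = too little inhibition in most replicates.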 The full list was thinned out, with actives kept by preference.
These molecules were tested against Zinc finger protein mex-5 (Caenorhabditis elegans) (UniProt Q9XUB2) (assay: MEX-5 zinc finger RNA-binding disruptors – biochemical, C. elegans, fluorescence polarization, MLPCN library, primary screen (AID 1832;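 also: 0% = DMSO and -100% = 5 µM competing unlabeled TCR2 RNA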)). Conditions: MEX-5/FITC-TCR2 RNA binding, at 10 µM, hits give low values.
Sequence of Zinc finger protein mex-5 (Caenorhabditis elegans) (Q9XUB2 whole entry, looked up): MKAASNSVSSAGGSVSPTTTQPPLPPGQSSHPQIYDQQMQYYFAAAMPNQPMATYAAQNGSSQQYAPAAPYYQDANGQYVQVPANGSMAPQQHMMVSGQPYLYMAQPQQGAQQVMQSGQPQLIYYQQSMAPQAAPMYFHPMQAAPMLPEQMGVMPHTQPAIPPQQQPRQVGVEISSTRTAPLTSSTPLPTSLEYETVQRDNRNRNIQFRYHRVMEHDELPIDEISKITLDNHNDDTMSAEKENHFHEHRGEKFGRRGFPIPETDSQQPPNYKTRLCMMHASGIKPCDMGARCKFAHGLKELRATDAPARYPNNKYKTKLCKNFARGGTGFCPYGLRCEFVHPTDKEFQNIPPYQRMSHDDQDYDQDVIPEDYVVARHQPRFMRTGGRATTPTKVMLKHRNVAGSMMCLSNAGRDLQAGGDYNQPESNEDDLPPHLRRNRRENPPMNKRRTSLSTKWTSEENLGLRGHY

Activity score (negative = inhibition of binding), active:
Cc1c(NC(=O)c2coc(=O)c(Br)c2)c(=O)n(-c2ccccc2)n1C -44.8%
CC1(OC(=O)C2CCCC2)C(=O)C=C2C=C(c3ccc(C#N)cc3)OC=C2C1=O (stereo not given) -40%
NS(=O)(=O)c1ccc(-c2ccc(/C=C3\SC(=O)NC3=O)o2)cc1 -76.4%
COc1cc2c(cc1/C=C1/NC(=O)N(c3ccccc3)C1=O)OCO2 -27%
Cc1cc(C)nc(NNC2=CC(=O)CC(C)(C)C2)n1 -66.2%
CN1C(=O)c2cccc3c(N)ccc(c23)C1=O -51.4%
CSc1nnc(SCc2nc3sc(C(=O)O)c(C)c3c(=O)[nH]2)s1 -39.1%
Oc1[nH]c2ccc(Br)cc2c1N=Nc1nn[nH]n1 -74.2%
CCCn1nc(C(=O)Nc2ccc3nc(C)sc3c2)c2ccccc2c1=O -34.8%
COc1ccc(-c2onc3ccc(C(C)=O)cc23)cc1 -69.7%
O=C(N/N=C\c1ccc(-c2ccc(Cl)c(Cl)c2)o1)C(=O)N1CCCC1 -55.2%
Cn1ccc(=Nc2ccc(NC(=O)c3ccc(N=c4ccn(C)c5ccc([N+](=O)[O-])cc45)cc3)cc2)cc1 -46.8%
Oc1c(Cl)cc(Cl)c(Cl)c1Cc1c(O)c(Cl)cc(Cl)c1Cl -82.9%
COc1c(O)cc2oc(-c3ccc(O)c(O)c3)cc(=O)c2c1O -34.4%
Clc1cc(-c2ccc(/C=N/n3cnnc3)o2)ccc1Br -34%
CCn1c(/C=C/c2ccc([N+](=O)[O-])o2)nc2ccccc2c1=O -34.2%
COc1cc(/C=C2/C(=O)ON=C2C)ccc1OCc1ccccc1F -63.3%
COc1ncnc2c1N=C1CC(C)(C)CC(N)=C1S2 -36.1%

Activity score (negative = inhibition of binding), inactive:
COc1cc(C(=S)N2CCOCC2)cc(OC)c1OC(=O)c1ccc([N+](=O)[O-])cc1[N+](=O)[O-] -2.68%
NC(=O)c1oc2ccccc2c1NC(=O)Cc1ccccc1 -2.66%
Cc1ccc2c(c1)C(c1ccccc1)N(C(=O)c1ccc(F)cc1)CC(=O)N2 (stereo not given) -0.463%
CCc1ccc(CNC(=O)C2CCN(c3nnc(C)c4c(C)n(-c5ccc(C)cc5)nc34)CC2)cc1 -2.92%
Cc1ccc(/C=C/C(=O)Nc2ccc([N+](=O)[O-])c(NC(=O)/C=C/c3ccc(C)o3)c2)o1 1.59%
NC(=O)Cc1ccc2sc(-c3ccccc3)nc2c1 -1.64%
CC(C)CC(=O)c1c[nH]c(C(=O)NCc2ccccc2)c1 -0.164%
O=C(NCC1CCCO1)C1CCN(C2CCN(C(=O)C3CCCCC3)CC2)CC1 (stereo not given) -0.223%
Cc1nn(C(C)C(=O)NCCC2=CCCCC2)c(=O)c2nn(-c3ccccc3)c(C)c12 (stereo not given) -2.35%
Cc1ccc(Cl)cc1-c1ccc(/C=N/n2cnnc2)o1 0.0863%
CC(C)C[C@H](NC(=O)N1CC(=O)Nc2ccccc21)C(=O)N[C@H](Cc1ccccc1)C(=O)O 2.99%
CCOc1ccc(C(=O)NC2CCN(CC(=O)NCc3cccs3)CC2)cc1 -1.2%
CCOCCCNC(=S)Nc1ccc2nc(N3CCN(CC)CC3)cc(C)c2c1 2.27%
COc1ccc(C(=O)OCC(=O)NCC2CCCO2)cc1[N+](=O)[O-] (stereo not given) 0.621%
COc1ccc(C(=O)/C=C/c2cccnc2)c(OC)c1 0.878%
CN(C)Cc1c(O)ccc2occ(C(O)c3ccccc3)c12 (stereo not given) 1.82%
Cc1ccc(C2NC(=S)NC3=C2N2CCC3CC2)cc1 (stereo not given) 0.478%
Cc1nn(C)cc1N1C(=O)c2cccc3c(N)ccc(c23)C1=O 1.83%
COC(=O)CSc1nnc(NC(=O)CCc2ccccc2)s1 0.825%
CCOCCCNC(=O)C(NC(=O)CNC(=O)c1ccccc1)c1ccc(OC)cc1 (stereo not given) -1.36%
COc1ccc(NS(=O)(=O)c2cccc3nsnc23)cc1Cl 1.95%
CC1(C)CC(=O)C=C(Nc2ccccc2)C1 1.36%
O=C(COc1ccc(Cl)cc1Cl)N/N=C/c1ccccn1 4.25%
C=CCOc1ccccc1NC(=O)CN1C(=O)CNC1=O 1.49%
COC(=O)c1ccc(NC(=O)c2cc3c(CO)cnc(C)c3oc2=Nc2cccc(C(N)=O)c2)cc1 -0.18%
COc1ccc(/C=C2\SC(=S)N(CCC(=O)Nc3ccccn3)C2=O)cc1OC -2.36%
CC(C)NC(=S)Nc1cccc2cnccc12 0.93%
CCCCn1c(=O)c(C(C)=O)c(O)c2ccccc21 0.942%
COc1ccccc1OCCOc1ccc(/C=C2\C(=N)N3N=C(C)SC3=NC2=O)cc1 0.998%
CCCn1nc(C(=O)NNC(=O)CSCC(=O)Nc2cc(C)on2)c2ccccc2c1=O -9.23%
O=C(NCc1nnc(SCC(=O)N2CCC(Cc3ccccc3)CC2)o1)c1ccco1 -1.62%
Cc1nn(CC(=O)N2CCCCC2)c(=O)c2nn(-c3ccccc3)c(C)c12 -3.02%
CCOC(=O)NC(=O)C(=CNc1cccc(OC)c1)C(=O)NC(=O)OCC -0.689%
CSc1ncc(C(=O)NCCCc2ccccc2)c(C)n1 -2.7%
COC(=O)N/N=C/c1ccc(-c2ccc(Cl)c(Cl)c2)o1 2.42%
C=CCN1C=C2C(=O)C(C)(OC(=O)CCc3ccccc3)C(=O)C=C2C=C1c1ccc(C#N)cc1 (stereo not given) -5.84%
O=C(N/N=C/c1ccc([N+](=O)[O-])o1)c1cn(-c2ccccc2)nc1-c1ccc(F)cc1 -3.11%
COc1ccc(NC(=O)CN(C)C(=O)c2n[nH]c3ccccc23)cc1 -3.49%
C=CCOc1ccc(/C=C2/C(=O)ON=C2C)cc1OCC -10.9%
COCCN1C=C2C(=O)C(C)(OC(=O)C3CCCC3)C(=O)C=C2C=C1c1ccsc1 (stereo not given) -2.5%
Cc1cc([N+](=O)[O-])ccc1NC(=O)c1ccc(NC(=O)C(C)C)cc1 0.662%
CN1C(=O)/C(=C\c2ccc(-c3ccccc3)o2)SC1=S -2.67%
COC(=O)c1ccc(NC(=S)Nc2cccc(C)n2)cc1 -0.058%
CCCCC1N2CC3([N+](=O)[O-])CN1CC([N+](=O)[O-])(C2)C3(C)C (stereo not given) -0.199%
COc1ccc(CCn2c(NN=C3CCCC3)nc3c2c(=O)[nH]c(=O)n3C)cc1 1.31%
CC1(C)Cc2nc3sc4c(SCC(=O)NC(c5ccccc5)c5ccccc5)ncnc4c3cc2CO1 -0.0678%
COc1ccc(NC(=O)CCn2ccnc2)c(OC)c1 -0.322%
Cc1cc(C)nc(N/N=C/c2ccc([N+](=O)[O-])o2)n1 -9.59%
COC(=O)NNC1=CC(=O)CC(C)(C)C1 -6.29%
CCOC(=O)c1sc2nc(C)[nH]c(=O)c2c1C -1.49%
Cc1c(NC(=O)c2cccnc2)c(=O)n(-c2ccccc2)n1C 0.492%
COc1ccc(CNC(=O)COc2cccnc2[N+](=O)[O-])cc1 0.235%
Cc1ccc(-n2cc(CN(C)Cc3nccn3C)c(-c3cccc(C)c3)n2)cc1 1.9%
NS(=O)(=O)c1ccc(N=Nc2c(O)[nH]c3ccc(Br)cc23)cc1 -2.29%
CNC(=O)CN1C(=O)NC(c2ccccc2)(c2ccccc2)C1=O 2.16%
COc1cc(/C=C2/C(=O)ON=C2C)ccc1OCc1cccc(F)c1 -9.55%
Brc1cc(/C=N/n2cnnc2)oc1Br 0.986%
O=C(Nc1ccc(C(=O)N2CCCCC2)cc1)c1cccc([N+](=O)[O-])c1 1.72%
COc1ccccc1NC(=O)CCSc1nnc(-c2ccc(O)cc2)o1 -2.37%
COc1ccc(NC(=O)c2cn(-c3ccccc3)nc2SC)cc1 2.01%
CCCCn1nc(C(=O)Nc2ccc(S(=O)(=O)Nc3ncccn3)cc2)c2ccccc2c1=O 2.51%
COc1ccc(/C=C2/C(=O)N(c3ccccc3)N=C2C)c(OC)c1 1.89%
Cc1cc(NC(=O)Nc2ccccc2[N+](=O)[O-])no1 0.456%
O/N=C1\CC2(Cc3nonc31)OCCO2 2.02%
COc1ccc(-c2cc(=O)c3c(O)cc(O[C@@H]4O[C@H](CO[C@@H]5O[C@@H](C)[C@H](O)[C@@H](O)[C@H]5O)[C@@H](O)[C@H](O)[C@H]4O)cc3o2)cc1O 0.902%
CC(OC(=O)c1ccc2noc(-c3ccccc3)c2c1)C(N)=O (stereo not given) -5.27%
O=C(NCCCN1CCOCC1)C1CCCN(S(=O)(=O)N2CCCCC2)C1 (stereo not given) 0.135%
COc1ccc(/C=C2\SC(=S)N(CCC(=O)Nc3cccc(C(=O)O)c3)C2=O)cc1OC -1.23%
Cc1ccc(NC(=O)CSc2sc3c(O)cc(=O)[nH]c3c2C#N)cc1C -1.19%
Cc1ccc(-c2nn(-c3ccccc3)cc2/C=C2\SC(=S)N(CCCCCC(=O)O)C2=O)o1 -7.25%
O=C(COC(=O)c1cccc(Cl)c1)Nc1ccc2[nH]c(=O)[nH]c2c1 0.565%
Cc1cc(NC(=O)CCC(=O)N(Cc2ccccc2)C(C(=O)NC2CCCC2)c2ccc(C)o2)no1 (stereo not given) -2.13%

From PubChem BioAssay AID1832 (Broad Institute, 2009)
